From the supplement of paper PMC10849652
Of roughly 8,800 targets only a part is listed; those with a hit were picked by preference. About 0.5% of all pairs of compound and target were hits. A number with no mark means an inactive call.

Assays:
Test in all cases: log2 fold change, soluble protein after heating vs DMSO (PISA); higher = thermal stabilisation; K562 lysate, 10 uM; active = over 0.2 and 3.5 SD of the protein, either way, in both replicates (recomputed)
[1] = compound: CN1CC[C@H](c2c(O)cc(O)c3c(=O)cc(-c4ccccc4Cl)oc23)[C@H](O)C1 [alvocidib]
In short: (§1)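 To prepare the extract, K562 pellets were dounce-homogenised in PBS pH 7.4 with 1 mM MgCl2, giving crude material at 1 mg/mL protein. This was treated with 10 μM compound for 30 min, then heated in aliquots for 3 min over 48°C-58°C before pooling and addition of NP-40 to 0.5% at 4°C. Centrifugation at 21,000xg for 90 min left soluble protein in the supernatant, which TMTpro 16plex LC-MS/MS quantified with equalised channel sums. Results are log-two fold changes in thermal stability compared with solvent controls, from duplicates.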

[2] = compound: CN1CCc2c(c3ccccc3n2Cc2ccc(C(=O)NO)cc2)C1 [Tubastatin A]
In short: as §1

[3] = compound: CNC(=O)C1=CC=CC=C1NC2=NC(=NC=C2Cl)NC3=C(C=C(C=C3)N4CCOCC4)OC
In short: as §1

[4] = compound: CNC(=O)c1ccc(Nc2ncc(C(F)(F)F)c(NCc3nccnc3N(C)S(C)(=O)=O)n2)cc1 [defactinib]
In short: as §1

[5] = compound: CNc1nc(-c2ccc3c(N)n[nH]c3c2)cc(N2C[C@@H](C(=O)NC3CCCCC3)CC[C@H]2C)n1
In short: as §1

[6] = compound: COC(=O)N[C@@H](C)CNc1nccc(-c2cn(C(C)C)nc2-c2cc(Cl)cc(NS(C)(=O)=O)c2F)n1 [encorafenib]
In short: as §1

[7] = compound: COC(=O)[C@H](CCSC)NC(=O)C1=C(C=C(C=C1)NC[C@H](CS)N)C2=CC=CC=C2
In short: as §1

[8] = compound: COc1cc(Nc2ncc3c(n2)-c2ccc(Cl)cc2C(c2c(F)cccc2OC)=NC3)ccc1C(=O)O [alisertib]
In short: as §1

[9] = compound: COc1cc2nc(-c3cc(F)ccc3O)nc(N[C@@H]3CNC[C@H]3C(C)(C)O)c2cc1OC
In short: as §1

[10] = compound: COc1cc2ncnc(Nc3ccc(F)c(Cl)c3)c2cc1OCCCN1CCOCC1 [gefitinib]
In short: as §1

[11] = compound: CS(=O)(=O)CCNCc1ccc(-c2ccc3ncnc(Nc4ccc(OCc5cccc(F)c5)c(Cl)c4)c3c2)o1 [lapatinib]
In short: as §1

[12] = compound: CS(=O)(=O)N1CCN(Cc2cc3nc(-c4cccc5[nH]ncc45)nc(N4CCOCC4)c3s2)CC1 [pictilisib]
In short: as §1

[13] = compound: C[C@@H](Oc1cc(-c2cnn(C3CCNCC3)c2)cnc1N)c1c(Cl)ccc(F)c1Cl [crizotinib]
In short: as §1

[14] = compound: C[C@H](C1=CC=C(C=C1)C(=O)NC2=C3C=CNC3=NC=C2)N
In short: as §1

[15] = compound: C[C@H](Nc1ncnc2nc[nH]c12)c1cc2cccc(Cl)c2c(=O)n1-c1ccccc1 [duvelisib]
In short: as §1

[16] = compound: Cc1cc(Nc2cc(CN3CCOCC3)c3nc(C)c(Cc4ccc(Cl)cc4F)n3n2)n[nH]1 [gandotinib]
In short: as §1

[17] = compound: Cc1cc(Nc2cc(N3CCN(C)CC3)nc(Sc3ccc(NC(=O)C4CC4)cc3)n2)n[nH]1 [tozasertib]
In short: as §1

[18] = compound: Cc1ccc(-n2nc(C(C)(C)C)cc2NC(=O)Nc2ccc(OCCN3CCOCC3)c3ccccc23)cc1 [doramapimod]
In short: as §1

[19] = compound: Cc1ccc(NC(=O)c2ccc(CN3CC[C@H](N(C)C)C3)c(C(F)(F)F)c2)cc1Nc1nccc(-c2cncnc2)n1 [bafetinib]
In short: as §1

[20] = compound: Cc1cccc(CC(=O)N2CCc3c2ccc(-c2cn(C)c4ncnc(N)c24)c3F)n1
In short: as §1

Chain of UniProt P14866 (P14866 whole entry, looked up): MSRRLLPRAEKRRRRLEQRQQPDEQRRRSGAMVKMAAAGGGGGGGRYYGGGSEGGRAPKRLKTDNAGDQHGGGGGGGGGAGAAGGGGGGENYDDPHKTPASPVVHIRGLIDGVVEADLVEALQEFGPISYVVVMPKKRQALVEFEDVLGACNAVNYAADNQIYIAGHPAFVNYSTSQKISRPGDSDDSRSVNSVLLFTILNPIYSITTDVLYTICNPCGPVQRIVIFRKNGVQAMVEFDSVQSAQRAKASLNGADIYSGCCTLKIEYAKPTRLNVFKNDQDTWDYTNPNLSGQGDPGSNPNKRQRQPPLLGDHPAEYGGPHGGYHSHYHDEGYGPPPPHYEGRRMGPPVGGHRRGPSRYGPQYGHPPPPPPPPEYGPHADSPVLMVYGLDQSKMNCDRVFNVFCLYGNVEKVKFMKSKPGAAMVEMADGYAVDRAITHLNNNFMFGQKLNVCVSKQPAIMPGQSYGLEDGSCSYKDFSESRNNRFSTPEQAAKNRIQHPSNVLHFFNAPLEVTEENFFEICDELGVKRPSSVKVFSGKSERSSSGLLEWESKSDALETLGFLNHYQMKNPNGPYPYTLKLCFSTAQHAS
Chain of UniProt Q5T447 (Q5T447 whole entry, looked up): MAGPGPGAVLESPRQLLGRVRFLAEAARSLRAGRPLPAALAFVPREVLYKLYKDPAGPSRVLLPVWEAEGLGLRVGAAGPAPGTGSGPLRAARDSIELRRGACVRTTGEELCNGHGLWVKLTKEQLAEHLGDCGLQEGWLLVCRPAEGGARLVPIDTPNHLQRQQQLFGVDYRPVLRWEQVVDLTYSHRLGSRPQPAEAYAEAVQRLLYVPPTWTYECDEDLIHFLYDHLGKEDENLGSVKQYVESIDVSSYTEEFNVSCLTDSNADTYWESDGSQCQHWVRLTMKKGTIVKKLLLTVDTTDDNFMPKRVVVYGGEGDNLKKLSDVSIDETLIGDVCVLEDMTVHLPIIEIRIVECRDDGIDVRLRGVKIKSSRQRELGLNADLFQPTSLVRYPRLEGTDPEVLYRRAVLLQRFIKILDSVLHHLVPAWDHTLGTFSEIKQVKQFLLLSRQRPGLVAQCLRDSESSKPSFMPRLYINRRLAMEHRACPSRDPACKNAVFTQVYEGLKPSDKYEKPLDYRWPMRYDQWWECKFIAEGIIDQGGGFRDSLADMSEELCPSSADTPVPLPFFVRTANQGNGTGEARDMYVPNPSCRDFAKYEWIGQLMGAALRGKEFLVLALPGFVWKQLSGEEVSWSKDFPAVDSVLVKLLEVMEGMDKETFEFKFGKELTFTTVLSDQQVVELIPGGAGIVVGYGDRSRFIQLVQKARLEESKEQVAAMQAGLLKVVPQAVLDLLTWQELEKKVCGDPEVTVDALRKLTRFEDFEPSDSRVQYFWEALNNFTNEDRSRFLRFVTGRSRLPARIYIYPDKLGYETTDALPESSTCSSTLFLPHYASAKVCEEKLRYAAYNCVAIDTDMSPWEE
Chain of UniProt Q99714 (Q99714 whole entry, looked up): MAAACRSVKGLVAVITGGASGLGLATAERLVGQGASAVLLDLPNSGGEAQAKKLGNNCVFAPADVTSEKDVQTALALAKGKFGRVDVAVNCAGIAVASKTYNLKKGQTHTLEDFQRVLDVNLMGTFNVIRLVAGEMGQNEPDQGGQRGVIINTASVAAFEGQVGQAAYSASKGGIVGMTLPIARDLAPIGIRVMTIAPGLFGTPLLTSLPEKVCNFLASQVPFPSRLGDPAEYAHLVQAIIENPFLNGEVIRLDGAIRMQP
Chain of UniProt Q01581 (Q01581 whole entry, looked up): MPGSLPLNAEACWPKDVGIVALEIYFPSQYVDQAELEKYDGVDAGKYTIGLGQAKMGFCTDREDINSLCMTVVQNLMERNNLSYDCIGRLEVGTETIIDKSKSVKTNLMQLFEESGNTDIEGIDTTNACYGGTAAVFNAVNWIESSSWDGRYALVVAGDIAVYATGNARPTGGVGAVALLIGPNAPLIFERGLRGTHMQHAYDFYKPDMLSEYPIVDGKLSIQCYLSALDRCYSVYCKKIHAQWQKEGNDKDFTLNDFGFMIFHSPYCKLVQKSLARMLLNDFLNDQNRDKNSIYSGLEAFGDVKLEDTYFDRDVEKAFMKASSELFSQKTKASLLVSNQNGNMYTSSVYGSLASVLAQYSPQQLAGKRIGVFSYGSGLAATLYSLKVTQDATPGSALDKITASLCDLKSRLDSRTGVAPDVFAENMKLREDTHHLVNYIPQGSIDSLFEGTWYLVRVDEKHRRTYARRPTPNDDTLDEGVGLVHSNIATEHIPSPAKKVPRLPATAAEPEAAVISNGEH
Chain of UniProt A6NDN3 (A6NDN3 whole entry, looked up): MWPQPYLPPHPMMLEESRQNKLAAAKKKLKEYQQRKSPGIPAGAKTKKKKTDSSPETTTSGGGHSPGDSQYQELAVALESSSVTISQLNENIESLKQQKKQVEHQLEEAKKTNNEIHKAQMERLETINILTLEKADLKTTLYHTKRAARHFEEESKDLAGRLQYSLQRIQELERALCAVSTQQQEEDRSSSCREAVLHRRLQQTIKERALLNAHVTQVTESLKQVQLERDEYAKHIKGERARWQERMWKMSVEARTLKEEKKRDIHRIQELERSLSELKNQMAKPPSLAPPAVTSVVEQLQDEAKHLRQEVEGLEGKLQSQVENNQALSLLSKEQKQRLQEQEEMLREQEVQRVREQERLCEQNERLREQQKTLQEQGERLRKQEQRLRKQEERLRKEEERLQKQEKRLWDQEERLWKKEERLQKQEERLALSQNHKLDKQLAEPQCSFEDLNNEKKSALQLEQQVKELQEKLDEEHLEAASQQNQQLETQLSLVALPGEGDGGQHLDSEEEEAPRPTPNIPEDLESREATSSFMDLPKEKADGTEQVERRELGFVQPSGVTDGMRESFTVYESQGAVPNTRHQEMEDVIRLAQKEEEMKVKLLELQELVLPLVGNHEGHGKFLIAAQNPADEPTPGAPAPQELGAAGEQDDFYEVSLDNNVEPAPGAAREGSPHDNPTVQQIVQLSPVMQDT
Chain of UniProt Q14103 (Q14103 whole entry, looked up): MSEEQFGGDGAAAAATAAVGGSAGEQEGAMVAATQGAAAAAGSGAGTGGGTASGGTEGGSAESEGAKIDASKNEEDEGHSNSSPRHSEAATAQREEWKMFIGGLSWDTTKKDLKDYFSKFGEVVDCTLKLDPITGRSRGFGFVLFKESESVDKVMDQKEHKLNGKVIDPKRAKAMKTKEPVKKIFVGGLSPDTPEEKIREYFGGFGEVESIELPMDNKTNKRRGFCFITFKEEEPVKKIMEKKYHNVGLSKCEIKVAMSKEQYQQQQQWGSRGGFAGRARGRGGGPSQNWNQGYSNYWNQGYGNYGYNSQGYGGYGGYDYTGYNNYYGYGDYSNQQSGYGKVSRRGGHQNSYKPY
Chain of UniProt P55084 (P55084 whole entry, looked up): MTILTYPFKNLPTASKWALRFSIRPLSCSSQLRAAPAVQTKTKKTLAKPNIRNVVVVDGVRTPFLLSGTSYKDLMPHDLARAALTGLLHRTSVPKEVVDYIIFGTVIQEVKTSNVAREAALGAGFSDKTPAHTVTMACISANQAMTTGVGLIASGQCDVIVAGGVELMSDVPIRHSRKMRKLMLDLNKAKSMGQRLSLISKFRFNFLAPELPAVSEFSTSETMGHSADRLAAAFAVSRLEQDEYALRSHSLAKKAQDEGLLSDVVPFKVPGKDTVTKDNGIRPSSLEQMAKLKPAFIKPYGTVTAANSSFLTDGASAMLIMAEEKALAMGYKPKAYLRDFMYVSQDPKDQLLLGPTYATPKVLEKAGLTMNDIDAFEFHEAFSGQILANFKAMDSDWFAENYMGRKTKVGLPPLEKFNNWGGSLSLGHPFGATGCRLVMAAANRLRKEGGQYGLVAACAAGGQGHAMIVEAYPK
Chain of UniProt Q9Y6M1 (Q9Y6M1 whole entry, looked up): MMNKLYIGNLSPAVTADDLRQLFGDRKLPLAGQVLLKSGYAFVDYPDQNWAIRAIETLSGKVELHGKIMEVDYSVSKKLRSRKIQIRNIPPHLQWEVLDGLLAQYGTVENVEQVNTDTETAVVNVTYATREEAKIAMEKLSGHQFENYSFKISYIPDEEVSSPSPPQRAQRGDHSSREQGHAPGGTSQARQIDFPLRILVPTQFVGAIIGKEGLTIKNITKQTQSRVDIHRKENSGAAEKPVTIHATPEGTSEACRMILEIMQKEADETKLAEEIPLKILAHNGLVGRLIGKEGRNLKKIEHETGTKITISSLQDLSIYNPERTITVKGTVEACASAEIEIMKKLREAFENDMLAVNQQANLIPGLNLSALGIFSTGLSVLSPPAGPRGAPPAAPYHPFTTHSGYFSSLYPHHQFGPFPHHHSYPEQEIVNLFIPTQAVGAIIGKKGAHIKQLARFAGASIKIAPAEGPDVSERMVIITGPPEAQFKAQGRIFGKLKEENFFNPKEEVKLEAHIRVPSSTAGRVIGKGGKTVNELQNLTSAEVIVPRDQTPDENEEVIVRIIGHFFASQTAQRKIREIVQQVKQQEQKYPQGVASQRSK
Chain of UniProt Q99871 (Q99871 whole entry, looked up): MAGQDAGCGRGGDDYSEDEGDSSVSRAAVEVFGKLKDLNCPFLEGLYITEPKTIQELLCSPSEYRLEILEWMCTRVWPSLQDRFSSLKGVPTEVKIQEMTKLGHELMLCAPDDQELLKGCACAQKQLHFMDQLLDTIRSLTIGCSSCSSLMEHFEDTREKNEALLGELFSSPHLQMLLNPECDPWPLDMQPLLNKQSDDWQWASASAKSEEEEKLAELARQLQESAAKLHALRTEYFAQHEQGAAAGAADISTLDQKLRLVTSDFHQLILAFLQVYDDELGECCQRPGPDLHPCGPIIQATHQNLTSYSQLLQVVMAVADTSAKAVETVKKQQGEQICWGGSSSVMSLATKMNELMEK

Target	log2 fold change [1]	log2 fold change [2]	log2 fold change [3]	log2 fold change [4]	log2 fold change [5]	log2 fold change [6]	log2 fold change [7]	log2 fold change [8]	log2 fold change [9]	log2 fold change [10]	log2 fold change [11]	log2 fold change [12]	log2 fold change [13]	log2 fold change [14]	log2 fold change [15]	log2 fold change [16]	log2 fold change [17]	log2 fold change [18]	log2 fold change [19]	log2 fold change [20]
IGF2BP2 (UniProt Q9Y6M1)	0.016	-0.124	0.043	-0.008	-0.014	0.004	0.201	0.042	-0.005	0.001	-0.034	-0.015	0.012	-0.031	0	0.009	-0.011	0.021	-0.093	0.048
HADHB (UniProt P55084)	-0.046	0.033	0.081	-0.065	-0.03	-0.058	0.072	-0.019	-0.019	0.022	0.1	0.067	0.073	-0.041	0.037	0.138	0.016	0.218	0.014	-0.093
HMGCS1 (UniProt Q01581)	0.021	-0.073	0.004	-0.011	0.006	-0.021	0.078	0.012	-0.002	0.013	0.077	0.018	0.001	-0.031	0.003	0.006	-0.006	0.036	0.013	-0.004
HSPA8 (UniProt E9PK54)	-0.047	0.036	-0.066	-0.041	-0.05	-0.025	-0.004	-0.016	0.016	-0.051	-0.067	-0.013	0.051	-0.025	0.004	0.058	0.067	0.011	0.026	0.046
HSD17B12 (UniProt Q53GQ0)	0.012	-0.089	-0.11	-0.021	-0.046	-0.016	0.035	0.022	0.009	-0.131	0.31 (active)	-0.034	-0.025	-0.158	-0.08	0.41 (active)	0.011	0.047	-0.019	0.149
HSD17B10 (UniProt Q99714)	-0.02	-0.077	0.004	-0.029	0.05	-0.035	0.141	0.013	-0.009	-0.021	-0.031	-0.013	0.002	-0.049	0.013	0.022	-0.031	-0.008	0	0.026
GOLGA6B (UniProt A6NDN3)	-0.019	-0.054	-0.002	0.018	-0.086	-0.048	-0.053	-0.074	0.043	0.065	-0.105	-0.061	-0.193	-0.105	0.121	0.109	0.027	-0.381	-0.04	0
HNRNPL (UniProt P14866)	0.035	-0.174	0.016	0.015	-0.02	0	0.073	-0.026	-0.007	-0.019	0.005	-0.02	-0.042	0.018	0.03	-0.081	-0.011	-0.018	0.004	-0.016
HAUS7 isoform 2 (UniProt Q99871)	0.001	-0.128	0.021	-0.045	-0.021	0.024	0.099	0.031	-0.135	-0.043	0.022	0.012	-0.053	0.102	-0.063	-0.156	-0.113	0.072	-0.139	0.015
HECTD3 (UniProt Q5T447)	0.007	-0.047	0.02	0.045	-0.023	0.02	0.11	-0.015	0.002	0.014	-0.047	-0.098	-0.034	-0.001	-0.006	-0.013	0.018	0.056	-0.13	-0.004
HNRNPD isoform 2 (UniProt Q14103)	0.142	0.108	0.001	-0.043	0.065	-0.032	-0.008	0.018	-0.008	0	0.047	0.043	0.034	0.559 (active)	0.015	-0.085	0.004	-0.023	0.095	-0.108
HIST2H2AA3 (UniProt Q6FI13)	0.202	0.092	-0.002	-0.032	0.277	-0.027	0.086	-0.097	-0.027	-0.086	0.001	-0.016	0.049	0.555 (active)	-0.044	-0.143	0.022	-0.088	0.159	-0.171
